GLD-1 TGE inh – GLD-1-TGE RNA interaction inhibition (C. elegans); Q17339; purified GLD-1 + fluorescein TGE RNA, fluorescence polarization; inhibition, % at 5.96 µM; actives 0.44% (n = 320,000); AID 2280;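 active means percent inhibition above a per-plate cutoff, the plate mean of test compounds plus 3 SD, cut at about 30% in these data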
Target sequence (Q17339 whole entry, looked up): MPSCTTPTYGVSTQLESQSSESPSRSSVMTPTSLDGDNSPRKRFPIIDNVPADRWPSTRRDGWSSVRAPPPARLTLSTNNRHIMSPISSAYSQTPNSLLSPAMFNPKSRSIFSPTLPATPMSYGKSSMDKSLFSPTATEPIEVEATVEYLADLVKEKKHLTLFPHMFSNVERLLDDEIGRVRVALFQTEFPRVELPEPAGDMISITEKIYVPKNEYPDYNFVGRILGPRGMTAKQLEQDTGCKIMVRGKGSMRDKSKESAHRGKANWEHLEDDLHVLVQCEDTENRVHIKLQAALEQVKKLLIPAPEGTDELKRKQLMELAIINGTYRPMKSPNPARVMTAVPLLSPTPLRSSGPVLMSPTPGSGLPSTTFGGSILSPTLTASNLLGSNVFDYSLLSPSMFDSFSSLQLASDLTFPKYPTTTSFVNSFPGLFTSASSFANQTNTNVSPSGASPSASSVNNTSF
E coli Lon inh – inhibitors of E. coli Lon protease. actives 0.42% (n = 360,000). AID 602123. P0A9M0. inhibition, % at 7.94 µM. purified E. coli Lon protease, fluorescence polarization; in the data active means inhibition above about 13%, passing the limit was not always enough
Cardiac RTF inh – cardiac RTF calcium desensitization; P19429+P45379; IANBD-labeled cardiac RTF, Ca2+ fluorescence; inhibition, % at 7.15 µM; actives 0.12% (n = 340,000);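 active means inhibition above the mean inhibition of all tested compounds plus 3 SD, cut at about 17% in these data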;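 further: assay run at fixed EC70 calcium of 1.6 mM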
RTF Ca sens act – increases calcium sensitivity of human cardiac regulated thin filaments. P19429+P45379. IANBD-labeled TnC RTF fluorescence at EC20 calcium; 0% EC20 calcium, 100% full calcium. activation, % at 7.2 µM. actives 0.24% (n = 340,000). AID 493008;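 active means activation above the mean over all tested compounds plus 3 SD, cut at about 30% in these data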;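 further: rise in fluorescence read as greater calcium sensitivity of cardiac thin filaments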
Bcl-xL primary – inhibitors of human Bcl-xL | actives 0.7% (n = 320,000) | inhibition, % at 10.9 µM | GST-Bcl-xL / FITC-Bim BH3 peptide fluorescence polarization;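 active means inhibition above the mean of all tested compounds plus 3 SD, cutoff set per campaign, cut at about 30% in these data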;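 further: inhibitors lower millipolarization by displacing the labeled peptide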
Each line names hits and unclear results; the compound was inactive in the other large screens. The list is not random: actives were taken first. Their share in the collection is about 1.2%.

Cc1ccsc1C(=O)NCc1ccc(Cl)cc1	none (no result: Cardiac RTF inh, RTF Ca sens act)
CCCCN(CC)CCCNC(=O)c1ccc2c(c1)N(CC)C(=O)c1ccccc1S2(=O)=O	none
Cc1ccc(NC(=O)COC(=O)c2ccc3c(c2)OCCO3)cc1	none
N#CC(C#N)=C1C=C2C=C(N3CCCCC3)CCC2CC1 (stereo not given)	Bcl-xL primary 35 (no result: E coli Lon inh, Cardiac RTF inh, RTF Ca sens act)
CC(NC(=O)c1ccccc1F)c1nnc(SCC(=O)NC2CCCC2)n1C (stereo not given)	none
O=c1oc2ccccc2c2oc3cc(O)c(O)cc3c12	none
CC1=C(C#N)C(=O)N(C2CCS(=O)(=O)C2)C(=O)/C1=C\c1ccc(C)o1 (stereo not given)	Bcl-xL primary 30 (no result: E coli Lon inh, Cardiac RTF inh, RTF Ca sens act)
CC(=O)c1cc(NC(=O)c2ccc(C)cc2)c(=O)oc1/C=C/N(C)C	RTF Ca sens act 36
C=CCn1cc(/C=C/c2cc[n+](C)cc2)c2ccccc21	GLD-1 TGE inh 56.6, RTF Ca sens act 170.1, Bcl-xL primary 46.3
CCC(=O)Nc1cc(C)c(NC(=O)CCc2ccccc2)cn1	GLD-1 TGE inh 37, Bcl-xL primary 49
Cc1ccccc1/C=C/c1cc[n+](C)cc1	none
N#Cc1c(=O)c2nc(NCCCO)ncc2n2c(=O)c3ccccc3[nH]c12	none
C=CCn1c(SCc2ccc(C#N)cc2)nnc1-c1cccc(OC)c1	none
CCn1c(SCC(=O)N2CCCC2)nc2c1c(=O)n(C)c(=O)n2C	Bcl-xL primary 51.8
CC1(C(=O)N2CCN(c3ccc([N+](=O)[O-])cc3)CC2)CC1(Cl)Cl (stereo not given)	GLD-1 TGE inh 64.1
O=C(CN1C(=O)c2ccccc2C1=O)Nc1cc(C(=O)O)cc(C(=O)O)c1	GLD-1 TGE inh 64
O=C(NC(=S)N1CCN(c2c(Cl)cccc2[N+](=O)[O-])CC1)c1cccs1	none
N#Cc1cc2c(=O)n3ccccc3nc2n(Cc2ccco2)c1=NC(=O)c1ccco1	Bcl-xL primary 54
O=C1CCCC(=NNC(=O)c2cc3ccccc3cc2O)C1	none (no result: Bcl-xL primary)
CCOC(=O)C1(C)CCN1C(=O)COc1ccc(C(C)(C)C)cc1 (stereo not given)	none (no result: GLD-1 TGE inh, Cardiac RTF inh, RTF Ca sens act, Bcl-xL primary)
O=C(c1ccco1)N1CCN(C2=NS(=O)(=O)c3ccccc32)CC1	none
COC(=O)C1=C(C)OC(N)=C(C#N)C1c1ccccc1F (stereo not given)	none
CN(C)/C=C1/C=C(c2ccccc2)OC1=O	none
O=C1C=C(O)c2cccc(O)c2C1=O	none
O=C(COc1ccc(Br)cc1Cl)NC(=S)N1CCc2ccccc21	none
COc1ccc(/C=c2\s/c(=C/C(=O)c3ccc(C)cc3)[nH]c2=O)c(OC)c1	RTF Ca sens act 99, Bcl-xL primary 103
Cc1ccc(N2C(=O)[C@@H]3[C@H](C2=O)C2c4ccccc4C=CN2[C@@H]3C(=O)c2ccco2)cc1 (stereo not given in full)	none (no result: GLD-1 TGE inh, Bcl-xL primary)
CN1CCN(c2cc(N3CCN(C(=O)c4ccco4)CC3)c3c4c(onc24)-c2ccccc2C3=O)CC1	Bcl-xL primary 37.2
CC1=CC(=O)N(c2cccc3c(N4C(=O)C=C(C)C4=O)cccc23)C1=O	none (no result: GLD-1 TGE inh, Bcl-xL primary)
CC(C)n1cc(/C=C/c2cc[n+](C)cc2)c2ccccc21	RTF Ca sens act 344.5 (no result: GLD-1 TGE inh, Bcl-xL primary)
CC(C)[C@H](NC(=O)c1ccc([N+](=O)[O-])cc1Cl)C(=O)N1CCN(C/C=C/c2ccccc2)CC1	none (no result: Bcl-xL primary)
CN1Cc2sc(N)c(C#N)c2CC1(C)C	Bcl-xL primary 61
N#C/C(=C/c1ccc(N2CCCCC2)o1)C(=O)Nc1ccc2ccccc2c1	RTF Ca sens act 166 (no result: GLD-1 TGE inh, Bcl-xL primary)
CCOc1cc(N(CC)CC)ccc1/C=C(/C#N)c1nc2ccccc2[nH]1	RTF Ca sens act 106
Clc1ccc2[nH]c(-c3ccccc3)cc2c1	Bcl-xL primary active
CCCCN1C(=O)/C(=C/C=C2\SCCN2C)SC1=S	RTF Ca sens act 115 (no result: GLD-1 TGE inh, Bcl-xL primary)
COc1ccc(CN2C(=O)c3cccnc3C2=O)cc1S(=O)(=O)N1CCOc2ccc(Cl)cc21	none
COc1ccc2cnnc(SCC(=O)Nc3ccccc3)c2c1OC	none
N#CC(C#N)=C1C=CC=CN1/C(=C\c1ccccc1Cl)C(=O)c1ccccc1	Bcl-xL primary 51
Cc1ccc(NC(=O)c2cc(S(=O)(=O)N3CCCCC3)ccc2N2CCOCC2)cc1S(=O)(=O)N(C)C	RTF Ca sens act 83 (no result: GLD-1 TGE inh, Bcl-xL primary)
COc1cc(-c2cc(-c3ccc(O)cc3)nc(N)c2C#N)ccc1O	none
CSc1ccc(CNc2nnnn2C)cc1	none

Screens deposited in PubChem by The Scripps Research Institute Molecular Screening Center.
